Compound activity as filed in PubChem.
DRV1 agonist: activates human resolvin D1 receptor GPR32; CHO-K1 GPR32 beta-arrestin PathHunter luminescence, 90 min; zero percent set by DMSO-only wells; activation, % at 76.9 µM; hit rate 2.5% among 48,000;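 active = activation of at least 60% and not above a set upper limit, about 1 call in 100 departs from these limits; inconclusive = activation of 40% to 60%, or above that upper limit; inactive = activation under 40%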; note: 0% is about no effect
Target sequence (O75388 whole entry, looked up): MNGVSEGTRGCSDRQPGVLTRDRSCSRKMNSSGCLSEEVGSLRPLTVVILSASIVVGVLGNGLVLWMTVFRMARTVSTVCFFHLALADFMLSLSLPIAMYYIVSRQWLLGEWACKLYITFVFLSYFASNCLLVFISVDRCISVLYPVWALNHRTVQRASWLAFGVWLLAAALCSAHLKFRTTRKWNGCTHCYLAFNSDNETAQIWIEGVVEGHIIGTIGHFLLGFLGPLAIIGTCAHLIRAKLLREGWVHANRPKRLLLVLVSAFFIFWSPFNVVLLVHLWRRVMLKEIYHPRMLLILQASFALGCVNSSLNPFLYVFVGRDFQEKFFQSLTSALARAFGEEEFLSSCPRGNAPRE
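PathHunter enzyme-fragment complementation, CHO-K1 GPR32 stable line; 2,500 cells/well, overnight attach; cpd 90 min 37 °C 5% CO2; detection reagent 1 h RT; chemiluminescence. DMSO = EC0.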
FH mod: Identification of activators of human fumarate hydratase by quantitative high-throughput screening | Fumarate hydratase, mitochondrial (Homo sapiens), P07954 | FH coupled MDH/diaphorase resazurin fluorescence, 15 min | Potency, µM (highest dose often 79.9 µM), inactives show at the top dose activity change, negative = inhibition, actives largely listed as inhibitors | hit rate 0.22% among 54,000 | AID 1347055, 2019; note: potency is the fitted concentration of half-maximal effect; % is set by controls: 0 for no effect and ±100 for the full control effect; the screen sought activators but most active calls are inhibition curves; nearly all actives have a fitted effect of over 45% in size
B2AR arrestin ag: beta-arrestin recruitment by human beta2-adrenergic receptor ligands; Potency, µM (titrated, usually from 46.1 µM), usual class: activators; AID 1347077; P07550; HTLA Tango cells, beta-arrestin recruitment, luciferase luminescence, 18 h; 44,000 tested, under 10 active;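 note: potency is the fitted concentration of half-maximal effect; 0% = DMSO and full agonism = EC100 isoproterenol or metaproterenol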
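Ligand-induced beta-arrestin recruitment to recombinant beta2-AR is measured via a tTA-driven luciferase reporter in Tango cells after 18 hr compound exposure at 37 degrees C. Concentrations span up to 46 microM.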
GALC G270D act: enhancers of human galactocerebrosidase G270D mutant activity in cells | P54803 | 145M-Twi-hGALC-G270D cells (Twitcher mouse brain line with human GALC G270D), HMU-beta-Gal fluorescence, 48 h | Potency, µM (titrated, usually from 57.5 µM), hits mostly activators | hit rate 0.1% among 45,000; note: potency is the fitted concentration of half-maximal effect; 0% is about no effect; nearly all actives have a fitted effect of over 65% in size
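Fluorogenic HMU-b-Gal hydrolysis (0.1 mM final, pH 5.2 citrate-phosphate with 1 mg/mL sodium taurocholate; carbonate stop buffer) measures mutant GALC activity after compound treatment of live 145M-Twi Twitcher brain cells stably carrying human GALC-G270D, with wild-type GALC line alongside; activation sought.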
Starred values were filed as active, the others as inactive; i = inactive; u = inconclusive; x = no result given; ! = repeats disagree; [ ] = dose if it differs, or a comment. Sampled rows, rich in hits. Any-hit rate of the full collection: about 2.8%. Unless noted, calls come from the whole dose curve; as a rule, active = well fitted curve in the direction sought with a large enough effect; inconclusive = small, poorly fitted or top-dose-only effect, or another doubt; inactive = no such curve, though single readings can be large; an effect the other way counts as inactive or inconclusive.

SMILES | DRV1 agonist | FH mod | B2AR arrestin ag | GALC G270D act
O=C(Nc1nc2ccc(F)cc2s1)c1nc(S(=O)(=O)Cc2ccccc2F)ncc1Cl | 105.3* | -3.2% | i | i
Cc1ccc(CSc2nc3ccc(NC(=O)COc4ccc(F)cc4)cc3s2)cc1 | 88.2* | 1.8% | i | i
COc1cc(C(C)=O)ccc1OCCCN1CCC(c2noc3cc(F)ccc23)CC1 | 70.9* | 3.6%[53.3 µM] | x | i
COc1cc(NC(=O)c2nnn(Cc3ccc(F)cc3)c2N)cc(OC)c1 | 79.4* | 2.0% | i | i
Cc1cccc(NC(=O)Nc2ccc(F)cc2)n1 | -11.1 | -8.6% | i | i
Cc1cc(N2CCOCC2)ccc1Nc1nc(NC2CCCCC2)c2[nH]cnc2n1 | x | -4.4% | x | x
CCOc1ccccc1C1CC(=O)NC(C)=C1C(=O)OC1CCCCCC1 (stereo not drawn) | 39.2 | -18.7% | i | i
O=C(CCC1CCN(Cc2ccccc2)CC1)c1ccc2c(c1)NCCCC2 | 81.2* | u | x | i
COc1ccccc1NC(=O)COc1ccc(-c2nn(C)c(=O)c3ccccc23)cc1 | 95.1* | -14.3% | i | i
O=C(NC1CCCCC1)c1cc(Nc2cccc(C(F)(F)F)c2)nc2ccccc12 | 7.1 | -4.3% | i | i
O=C(CS(=O)(=O)c1cccc2nsnc12)N1CCN(c2cccc(C(F)(F)F)c2)CC1 | 88.5* | -8.3% | i | i
O=C(CC1(O)C(=O)N(CCc2ccccc2)c2ccc(Br)cc21)c1ccccc1 (stereo not drawn) | 60.3* | -21.9% | i | i
CCC(C)n1c(=N)c(C(=O)NC2CCCC2)cc2c(=O)n3ccccc3nc21 (stereo not drawn) | 1.0 | -1.7% | i | 10µM*
CN1C[C@H](C(=O)N[C@]2(C)O[C@@]3(O)[C@@H]4CCCN4C(=O)[C@H](Cc4ccccc4)N3C2=O)C[C@@H]2c3cccc4[nH]cc(c34)C[C@H]21 | -18.0 | -16.5%[53.3 µM] | x | i
COc1cc(C(=O)O)ccc1NC(=O)C1NC(CC(C)(C)C)C(C#N)(c2ccc(Cl)cc2F)C1c1cccc(Cl)c1F (stereo not drawn) | x | 31.6µM* | x | x
COc1ccc(C2OCC3C(c4cc(OC)c5c(c4)OCO5)OCC23)cc1OC (stereo not drawn) | x | 6.6%[53.3 µM] | x | x
CN(C)CCNc1ncnc2c1cnn2-c1cccc(Cl)c1 | 87.2* | -6.1% | i | i
O=C(CC1Nc2cccc3cccc(c23)NC1=O)Nc1ccc(F)cc1 (stereo not drawn) | 64.2* | -23.3% | i | i
Cc1ccc(C)c(Nc2nn3c(=O)c4ccc(C(=O)NCc5ccccc5)cc4nc3s2)c1 | 63.1* | 2.0% | i | i
O=C(NC1CCCC1)c1c[nH]c2ccc(S(=O)(=O)Nc3cccc(C(F)(F)F)c3)cc2c1=O | 82.3* | u | i | i
CCN1C(=O)CC(C(=O)Nc2ccc(OC)cc2)SC1=Nc1ccc(C)c(C)c1 (stereo not drawn) | 13.2 | -2.5% | i | i
CCC1CCc2nc3sc(C(=O)Nc4cccc(C(F)(F)F)c4)c(N)c3cc2C1 (stereo not drawn) | 21.0 | -4.0% | i | 10µM*
COc1ccc(NC(=O)CSc2nc(-c3ccco3)cc(C(F)(F)F)n2)cc1 | 94.6* | 3.0% | i | i
CCc1ccc(NC(=O)CN2C(=O)CCSc3ccccc32)cc1 | 63.1* | 1.6% | i | i
O=C1CCSc2ccc(S(=O)(=O)Nc3cccc(C(F)(F)F)c3)cc2N1 | 109.1* | -12.2% | i | i
SMILES | DRV1 agonist | FH mod | B2AR arrestin ag | GALC G270D act
COc1cccc(CNC(=O)Cn2c(=O)oc3cc(S(=O)(=O)N4CCC(C)CC4)ccc32)c1 | 12.4 | -24.8% | i | i
Cc1cc(=O)oc2cc(O)ccc12 | -7.1 | 3.9%[53.3 µM] | x | 28.2µM*
CCC(CC)C(=O)Nc1cc(-c2ccccc2F)nn1-c1ccccc1 | -18.1 | -0.5% | i | i
O=C(COc1ccc(F)cc1)Nc1ccc2nc(SCc3ccccc3)sc2c1 | 0.1 | 3.5% | i | i
O=C(COc1ccc(F)cc1)Nc1ccc2nc(SCCOc3ccccc3)sc2c1 | 26.4 | -8.1% | i | i
CCN(CC)c1ccc2c(O)c(C=Nc3ccc(CC(=O)O)c(-c4c5c(nc6ccccc46)CCC(C(=O)NN)C5)c3)c(=O)oc2c1 (stereo not drawn) | x | 5.2% | x | x
COc1ccc(CCNC(=O)CCc2c(C)c3cc4c(C)c(C)oc4cc3oc2=O)cc1OC | 40.8 | 11.0% | i | i
COc1ccc2c(C)c(CCC(=O)NCCc3ccccc3)c(=O)oc2c1 | 49.5 | x | i | x
COc1ccc(NC(=O)Nc2cc(-c3cn4cccnc4n3)ccc2C)cc1 | 18.2 | -2.9% | i | i
CCc1ccc(C2=C(C)C(N3CCC(C(=O)NCc4ccccc4)CC3)=NS2(=O)=O)cc1 | 65.1* | 0.9% | i | i
CCN(c1ccccc1)S(=O)(=O)c1ccc2[nH]cc(C(=O)NC3CCCCC3)c(=O)c2c1 | 29.5 | -18.3% | i | i
COc1ccc(CCNC(=O)CCc2c(C)nc3cc(-c4ccccc4)nn3c2C)cc1OC | 69.7* | 2.1% | i | i
CC(C)C1C(OC(=O)/C=C/c2ccccc2)CC2(C)OC2CCC2(C)OC2C1O (stereo not drawn) | x | -2.6%[53.3 µM] | x | x
Cc1ccc(C)c(NC(=O)Nc2cccc(-c3cn4cccnc4n3)c2)c1 | 79.7* | 3.3% | i | i
COc1ccc(Cl)cc1NC(=O)c1sc2nc(-c3ccc(OC)c(OC)c3)ccc2c1N | 8.6 | -3.2% | i | 11.2µM*
COc1ccc(OC)c(C(=O)CC2(O)C(=O)N(Cc3ccccc3C)c3ccccc32)c1 (stereo not drawn) | -21.5 | u | i | i
COC(=O)C[C@@H]1C(C(=O)O)=CO[C@@H](O[C@@H]2O[C@H](CO)[C@@H](O)[C@H](O)[C@H]2O)/C1=C\COC(=O)/C=C\c1ccccc1 | x | 22.7%[53.3 µM] | x | x
COc1cc2nc(SCC(=O)Nc3c(C)cc(C)cc3C)n3nc(CCn4c(C)nc5ccccc54)nc3c2cc1OC | 83.2* | 0.7% | i | i
CN(C(=O)c1c[nH]c2ccc(S(=O)(=O)Nc3cccc(C(F)(F)F)c3)cc2c1=O)C1CCCCC1 | -13.2 | 11.6% | i | i
O=C1NC(=O)/C(=C/c2ccc3nccnc3c2)S1 | -1.8 | -19.1%[53.3 µM] | x | x
CCn1c(=O)cc(OCC(=O)Nc2cc(OC)c(OC)c(OC)c2)c2ccccc21 | 89.5* | -8.8% | i | i
COc1cc2[nH]c(=O)n(CCCCCC(=O)N3CCN(c4cccc(C(F)(F)F)c4)CC3)c(=O)c2cc1OC | 63.1* | u | i | i
